Results on 10 molecules are retold here after PubChem BioAssay (NCATS).

The structures appear in SMILES notation. Results filed as inconclusive are left out. Active and inactive are the calls of the source. Unless noted, the rule behind the calls is not given here.

Assay [1] is described as follows: High-throughput drug toxicity screening in the BPDCN cell line Gen2.2 (AID 1224824).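 Note: cells exposed to compounds for 48 h before reading.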 To be noted: Gen2.2 BPDCN cells; at 45.8 µM (top of the series) unless noted. The method, boiled down: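 Readout is ATP luminescence from Gen2.2 cells after two days of drug exposure in serum-containing medium at 37 °C. Values express percent activity, with vehicle defining full signal and 9.2 uM bortezomib defining zero.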

A short description of assay [2]: High-throughput drug toxicity screening in the BPDCN cell line Cal-1 (AID 1224825). To be noted: Cal-1 BPDCN cell viability, qHTS; at 45.8 µM (top of the series) unless noted. In short, it runs like this: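 Cal-1 cells, 500 per well in phenol-red-free RPMI with 10% FBS, exposed to compounds for 48 hours at 37C, 5% CO2. Viability read by CellTiter-Glo luminescence; percent activity normalized to DMSO (100%) and 9.2 uM bortezomib final (0%).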

Assay [3] is described as follows: qHTS assay for measurement of the activity of small molecule inhibitors on Zika virus induced Caspase-3 activity in human iPSC derived neural progenitor cells (hNPCs) (AID 1224857; active = well fitted curve in the direction sought with a large enough effect; an effect the other way counts as inactive or inconclusive; note: % of control where 0% means no effect; nearly all actives have a fitted effect of over 65% in size). In short, it runs like this:
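In medium with heparin 2 ug/ml and cyclopamine 2 uM, hNPCs (350 cells/well) received compound for one hour and then Zika virus at 2 FFU/cell; caspase activity was measured by Caspase-Glo 3/7 luminescence 6 h post-infection.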
In general terms: qHTS replaces the single test concentration by a dilution series.

Assay [4] is described as follows: qHTS assay for measurement of the activity of small molecule inhibitors on Zika virus induced Caspase-3 activity in human astrocytoma cells (AID 1224859; active = well fitted curve in the direction sought with a large enough effect; an effect the other way counts as inactive or inconclusive;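 note: plate controls were ZIKV-infected untreated cells for no effect and uninfected cells for full effect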). In short, it runs like this: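 A cell-based luminescent caspase-3/7 assay used SNB-19 cells infected with ZIKV (2 FFU/cell) for 6 h following 1 h compound pretreatment.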
A short description of assay [5]: qHTS Screen of the MIPE 4.0 Collection Against Ewings Sarcoma (RDES) (AID 1259252; active = well fitted curve in the direction sought with a large enough effect; an effect the other way counts as inactive or inconclusive; note: nearly all actives have a fitted effect of over 35% in size; note: potency is the fitted concentration of half-maximal effect). In short, it runs like this:
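Log-phase cells in RPMI with 5% FBS attached for 4 h, then received compounds as a titration for 48 h at 37C, 5% CO2. Viability was read by CellTiter-Glo luminescence and normalized to DMSO and no-cell wells.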

Assay [6] in a line: qHTS profiling for inhibitors of Plasmodium falciparum (HB3) proliferation (AID 743324; active = well fitted curve in the direction sought with a large enough effect; an effect the other way counts as inactive or inconclusive;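 note: 100% = DMSO vehicle wells and 0% = artemisinin-treated control wells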). To be noted: Plasmodium falciparum HB3 blood-stage proliferation; at 28.7 µM (top of the series) unless noted. In short, it runs like this: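 P. falciparum HB3 grown in erythrocytes (0.3% parasitemia, 2.5% hematocrit final) with compound for 72 h at 37 C, 5% CO2. Parasite DNA detected by SYBR Green after saponin/triton lysis overnight; normalized to 0.29 uM artemisinin and DMSO.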

Assay [7] in a line: qHTS profiling of the MIPE4 collection as inhibitors of Plasmodium falciparum (3D7) proliferation (AID 743344).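 Note: scaled between DMSO vehicle wells and 0.29 µM artemisinin as full inhibition.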 To be noted: P. falciparum 3D7 in erythrocytes, SYBR Green DNA fluorescence, 72 h; at 28.5 µM (top of the series) unless noted. In short, it runs like this:
(§1)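 Erythrocytes infected with P. falciparum (0.3% parasitemia, 2.5% hematocrit) incubated with compounds 72 h at 37 C, 5% CO2. Lysis with saponin/Triton buffer containing SYBR Green I, overnight at room temperature in the dark; DNA fluorescence (485/535 nm) normalised to 0.29 uM artemisinin and DMSO.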

Assay [8] can be described thus: qHTS profiling of the MIPE4 collection as inhibitors of Plasmodium falciparum (DD2) proliferation (AID 743345). To be noted: P. falciparum Dd2 in erythrocytes, SYBR Green DNA, 72 h; at 28.5 µM (top of the series) unless noted. In short, it runs like this:
as §1

Assay [9] can be described thus: qHTS profiling of the MIPE4 collection as inhibitors of Plasmodium falciparum (HB3) proliferation (AID 743347).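 Note: plate controls were DMSO vehicle wells for no effect and artemisinin wells for full effect.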 To be noted: P. falciparum HB3 in erythrocytes, SYBR Green DNA, 72 h; at 28.5 µM (top of the series) unless noted. In short, it runs like this: as §1
Assay [10] can be described thus: qHTS profiling of the MIPE4 collection as inhibitors of Plasmodium falciparum (DD2) proliferation (Rep 2) (AID 743346). To be noted: P. falciparum Dd2 in erythrocytes, SYBR Green DNA, 72 h; at 28.5 µM (top of the series) unless noted. The method, boiled down: as §1

For `CCN1C[C@H](C)n2c(c(O)c3c(=O)n(Cc4ccc(F)c(Cl)c4)nc(C(=O)NC)c32)C1=O`, the cell viability, % of control (lower = more cytotoxic) in [1] came out at 108%. Besides, the viability (% of control) in assay [2] is 113%. The Potency result in [3], in [4] and in assay [5] was “inactive” throughout.
Consider `Cc1cccc(Nc2nc(N[C@@H]3CCCC[C@H]3N)ncc2C(N)=O)c1`, for which, in assay [6], the remaining proliferation (% of control), lower = more inhibition turned out to be 0.632%. This molecule showed a parasite growth, % of DMSO control in [7] of 5.2%. The molecule further had a parasite growth remaining, % of DMSO control (lower = more inhibition) in assay [8] of 10.2%. For the same molecule, the growth, % of control in assay [9] came to 2.45%. Further, the cell viability, % of control (lower = more cytotoxic) in assay [1] was 2.09%. Further, the viability (% of control) in assay [2] was found to be 2.41%. Besides, the Potency entry in assay [3] and in [4] was “inactive” each time. Further, in assay [5], the Potency is 16.6 µM (active).
`CO[C@@H]1C(N(C)C(=O)c2ccccc2)C[C@H]2O[C@]1(C)n1c3ccccc3c3c4c(c5c6ccccc6n2c5c31)C(=O)NC4=O` (some centres undefined): in assay [6], the remaining proliferation (% of control), lower = more inhibition is 120%. Moreover, in [7], the parasite growth, % of DMSO control worked out at 17.5%. For the same molecule, the parasite growth remaining, % of DMSO control (lower = more inhibition) in assay [8] was 8.87%. Also, the parasite growth, % of control (lower = inhibition) in assay [10] stood at 122%. Moreover, in assay [9], the growth, % of control is 28.7%. Further, in assay [1], the cell viability, % of control (lower = more cytotoxic) turned out to be 247%. Besides, the viability (% of control) in assay [2] came out at 28.3%. The Potency entry in assay [3] and in assay [4] was “inactive” each time. Moreover, in assay [5], the Potency is 4.18 µM (active).
In the case of `CN1C(=O)C(Cc2c[nH]c3ccccc23)NC1=S` (centres undefined), in assay [6], the remaining proliferation (% of control), lower = more inhibition turned out to be 73.5%. In assay [7], this molecule had a parasite growth, % of DMSO control of 338%. For the same molecule, the parasite growth remaining, % of DMSO control (lower = more inhibition) in [8] stood at 99%. For the same molecule, the parasite growth, % of control (lower = inhibition) in assay [10] worked out at 123%. The growth, % of control in assay [9] was found to be 245%. Also, the cell viability, % of control (lower = more cytotoxic) in assay [1] turned out to be 70.1%. The viability (% of control) in assay [2] is 106%. In addition, the Potency result in assay [3], in assay [4] and in assay [5] was “inactive” in each case.
In the case of `CC(=O)Nc1cccc(-n2c(=O)n(C3CC3)c(=O)c3c(Nc4ccc(I)cc4F)n(C)c(=O)c(C)c32)c1`, the remaining proliferation (% of control), lower = more inhibition in [6] is -0.298%. The parasite growth, % of DMSO control in [7] was determined as 5.62%. The molecule further displayed a parasite growth remaining, % of DMSO control (lower = more inhibition) in assay [8] of 6.3%. The parasite growth, % of control (lower = inhibition) in assay [10] was determined as 9.44%. In assay [9], this molecule yielded a growth, % of control of 2.56%. In addition, the cell viability, % of control (lower = more cytotoxic) in assay [1] turned out to be 11.2%. Besides, the viability (% of control) in assay [2] worked out at 7.97%. The Potency result in [3] and in [4] was “inactive” in each case. Further, in [5], the Potency is 20.9 µM (active).
`COC(=O)Nc1ccc(-c2nc(N3CCOCC3)c3cnn(C4CCN(C(=O)OC)CC4)c3n2)cc1`: the remaining proliferation (% of control), lower = more inhibition in [6] amounted to 0.698%. The molecule further yielded a parasite growth remaining, % of DMSO control (lower = more inhibition) in [8] of 14.3%. Besides, the parasite growth, % of control (lower = inhibition) in assay [10] worked out at 27.4%. In assay [9], this molecule came in with a growth, % of control of 7.52%. Besides, in [1], the cell viability, % of control (lower = more cytotoxic) was determined as 8.32%. Further, the viability (% of control) in assay [2] turned out to be 4.85%. Besides, the Potency result in [3] and in assay [4] was “inactive” each time. In addition, the Potency in assay [5] is 0.0372 µM (active).
For `NS(=O)(=O)c1ccc(Nc2nc(OCC3CCCCC3)c3[nH]cnc3n2)cc1`, the parasite growth, % of DMSO control in [7] was 17.4%. The molecule also yielded a parasite growth remaining, % of DMSO control (lower = more inhibition) in assay [8] of 13.9%. In addition, the parasite growth, % of control (lower = inhibition) in assay [10] turned out to be 24.8%. This molecule also gave a growth, % of control in [9] of 11%. For the same molecule, the cell viability, % of control (lower = more cytotoxic) in [1] was determined as 12%. Further, in [2], the viability (% of control) is 9.86%. For the same molecule, the Potency entry in [3] and in assay [4] was “inactive” each time. For the same molecule, the Potency in [5] was 5.9 µM (active).
Consider `C[C@@H](NC(=O)c1ncnc(N)c1Cl)c1ncc(C(=O)Nc2cc(C(F)(F)F)c(Cl)cn2)s1`, for which the parasite growth, % of DMSO control in assay [7] amounted to 63.1%. Also, the parasite growth remaining, % of DMSO control (lower = more inhibition) in assay [8] was 87.8%. Besides, in [10], the parasite growth, % of control (lower = inhibition) was 58.8%. The molecule further showed a growth, % of control in assay [9] of 60.9%. In assay [1], the cell viability, % of control (lower = more cytotoxic) turned out to be 2.67%. Moreover, in assay [2], the viability (% of control) was 66.8%. For the same molecule, the Potency result in assay [3] and in [4] was “inactive” throughout. Moreover, the Potency in assay [5] is 23.5 µM (active).
For the molecule `C[C@H]1COC2=C1C(=O)C(=O)c1c2ccc2c1CCCC2(C)C`, the parasite growth, % of DMSO control in assay [7] was found to be 5.99%. Also, the parasite growth remaining, % of DMSO control (lower = more inhibition) in assay [8] turned out to be 12.1%. For the same molecule, in assay [10], the parasite growth, % of control (lower = inhibition) was found to be 15.5%. Further, the growth, % of control in assay [9] amounted to 9.95%. In assay [1], the cell viability, % of control (lower = more cytotoxic) amounted to 23.4%. Moreover, the viability (% of control) in assay [2] worked out at 56.6%. The Potency entry in assay [3] and in assay [4] was “inactive” each time. Also, the Potency in assay [5] was 20.9 µM (active).
Take `CCC[C@H](Nc1nc(-c2ccc(NC(=O)NCC)c(OC)c2)ncc1C)c1cccnc1`: in [7], the parasite growth, % of DMSO control turned out to be 4.72%. The molecule also registered a parasite growth remaining, % of DMSO control (lower = more inhibition) in assay [8] of 7.78%. Besides, the parasite growth, % of control (lower = inhibition) in assay [10] was determined as 20.1%. Also, the growth, % of control in assay [9] turned out to be 4.28%. Moreover, the cell viability, % of control (lower = more cytotoxic) in assay [1] was 9.57%. Also, the viability (% of control) in assay [2] is 4.63%. Further, the Potency entry in [3] and in [4] was “inactive” throughout. The Potency in [5] was 0.0093 µM (active).
